Data on 69 molecules can be found in publication PMC4552634, “A New Set of Chemical Starting Points with Plasmodium falciparum Transmission-Blocking Potential for Antimalarial Drug Discovery” (PLoS ONE, 2015).

Out of some 13,000 compounds screened, about 3,200 (25%) showed an effect of 50% or more. The list shows a part of the results.

The assay relates to P. falciparum stage V gametocytes. More on the design: BacTiter-Glo ATP luminescence viability of purified stage V gametocytes in 384-well plates, per cent inhibition versus DMSO. As to conditions: 48 h, 5 µM; inhibitor.
As to `O=c1[nH]c2c(cc1CNC1CCCCC1)c(-c1ccc(F)cc1)nn2-c1ccccc1` [TCMDC-125352], the “% Inhibition” value is listed as 14.87%. `COc1ccccc1C1CCN(Cc2csc(NC(=O)c3ccc(-c4ccc(C(F)(F)F)cc4)cc3)n2)CC1` [TCMDC-138781]: the “% Inhibition” value is -44.16%.

Turning to `COC(=O)c1ccc(CC(C)NCC(O)c2ccccc2Cl)cc1` (stereo not drawn) [TCMDC-131422], the “% Inhibition” value is given as 7.207%. As to `COc1ccc2ncc(F)c(CCN3CC4CCCC4(CNCc4ccc5c(n4)NC(=O)CS5)C3)c2n1` (stereo not drawn) [TCMDC-136065], the “% Inhibition” value was 28.02%. Take `O=C(Nc1ccc(-c2nc3ccccc3[nH]2)cc1)C1CCCN(C2CCC2)C1` (stereo not drawn) [TCMDC-124687]: the “% Inhibition” value was determined as -67.58%. Take `COc1ccc2nccc([C@@H](O)CN3CCC(NC(=O)/C(=C/c4ccccc4)c4ccc(-c5ccccc5)cc4)CC3)c2c1` [TCMDC-141115]: the “% Inhibition” value was 0.831%. Under `COc1cc2nc(N3CCC(C(N)=O)CC3)nc(NCc3ccccc3)c2cc1OC` [TCMDC-132023] stands 16.05%; under `CC(C)(c1ccccc1)c1ccc(O)c(CN2CCOCC2)c1` [TCMDC-124276], -17.17%; under `COCc1cccc(-c2cc(-c3ccc(S(C)(=O)=O)cc3)cnc2N)c1` [TCMDC-133342], 35.59%. Regarding `CN(Cc1cccc(F)c1)C1CCCN(c2cc(NC(=O)c3ccccc3)ccn2)C1` (stereo not drawn) [TCMDC-135013], the “% Inhibition” value was determined as 1.109%.

Regarding `O=C(NCCCCN1CC=C(c2ccc3c(c2OCc2ccccc2)CCCC3)CC1)c1ccc(-c2ccc(C(F)(F)F)cc2)cc1` [TCMDC-138746], the “% Inhibition” value is -33.61%. Under `CCCCn1c(C(C)Oc2ccc(Cl)cc2Cl)nc2cc(S(N)(=O)=O)ccc21` (stereo not drawn) [TCMDC-125564] stands 8.97%. Regarding `O=C(NCCc1ccc(Cl)c(Cl)c1)[C@@H]1CCCN1C(=O)c1ccc(O)c(-c2cccc(C(F)(F)F)c2)c1` [TCMDC-140822], the “% Inhibition” value is 3.039%. Regarding `CCCCN(CCCC)Cc1cc2ccccc2cc1O` [TCMDC-137590], the “% Inhibition” value came out at -20.89%. Under `COc1ccc(CNC2Cc3ccccc3C2)cc1-c1ccc(S(=O)(=O)NCCN2CCCC2)c(F)c1` [TCMDC-132266] stands 84.74%. Turning to `N#Cc1ccc(NC(=O)c2ccc(C(=O)NCCCCN3CCC(c4ccc5c(c4OCCOC4CCCCO4)CCCC5)CC3)cc2)cc1` (stereo not drawn) [TCMDC-138789], the “% Inhibition” value stood at 80.58%. For `CCc1ccccc1OCCCON1C(N)=NC(N)=NC1(C)C` [TCMDC-131305], the “% Inhibition” value was 3.059%. Regarding `COc1ccc(-c2cnc3ccc(NCCCO)nn23)cc1OC` [TCMDC-136683], the “% Inhibition” value was found to be 53.42%. Take `CC(=O)Nc1ccc(CN(Cc2ccc(OC(C)(C)C)cc2)Cc2ccc3c(c2)OCCO3)cc1` [TCMDC-136616]: the “% Inhibition” value is -22.37%. Under `O=C(NCC1CC1)C1CCN(C(c2ccc(Cl)cc2)c2ccc(Cl)cc2)CC1` [TCMDC-135522] stands -2.377%; under `CCCCc1ccc2[nH]cc(C3=CCN(C)CC3)c2c1Br` [TCMDC-138963], 18.47%. Consider `CCNC(=O)c1ccc2c(c1)c(C)c(C)n2Cc1ccc(F)cc1` [TCMDC-124754], for which the “% Inhibition” value turned out to be 32.09%.

Turning to `COc1ccc2nccc([C@@H](O)CN3CCC(NC(=O)C(c4ccccc4C)N4CCC(Cc5ccccc5)CC4)CC3)c2c1` (stereo partly drawn) [TCMDC-141102], the “% Inhibition” value stood at 2.818%. For the molecule `CS(=O)(=O)c1cccc(-c2cnc(N)c3cc(-c4ccc5c(c4)OCO5)ccc23)c1` [TCMDC-134515], the “% Inhibition” value is -1.728%. As for `Cc1cc(NCCC(=O)NCCOc2ccccc2)nc(NCCc2ccccc2)n1` [TCMDC-134771], the “% Inhibition” value came out at 71.03%.

In the case of `C[C@H]1CN(Cc2cccc(-c3cc(CNC(=O)c4cccc(CN5CCN(C/C=C/c6ccccc6)CC5)c4)ccc3F)c2)CCN1` [TCMDC-136208], the “% Inhibition” value was determined as 114.8%. Take `FC(F)(F)c1ccc2[nH]c(-c3ccc(-c4cccc(CNCC5CCCO5)c4)s3)nc2c1.O=C(O)C(F)(F)F` (stereo not drawn) [TCMDC-133099]: the “% Inhibition” value came out at -9.129%. As to `CNc1ccc(CNCc2ccc(-c3ccc(-c4nc5cc(C(F)(F)F)ccc5[nH]4)s3)cc2)cc1.O=C(O)C(F)(F)F` [TCMDC-132985], the “% Inhibition” value is listed as 42.48%. As to `CCOc1ccc(C2CCN(CCCCNC(=O)c3ccc(NC(=O)c4ccc(Cl)cc4)cc3)CC2)c(OCC)c1` [TCMDC-138260], the “% Inhibition” value was found to be 93.19%.

Take `Cc1[nH]c(C)c(-c2ccc(-c3ccccc3F)nc2)c(=O)c1Br` [TCMDC-135926]: the “% Inhibition” value worked out at 66.81%. In the case of `COC(=O)c1cccc(CNCc2cccc(-c3ccc(-c4nc5ccccc5[nH]4)s3)c2)c1.O=C(O)C(F)(F)F` [TCMDC-132944], the “% Inhibition” value is given as -0.1401%. As to `Oc1ccc(CCNc2nc(NCc3ccccc3Oc3ccc(C(F)(F)F)cc3)nc(N3CCNCC3)n2)cc1` [TCMDC-134133], the “% Inhibition” value came to -9.208%.

On to `Cc1ccc2c(=O)n(C)c(=O)n(C)c2n1` [TCMDC-123937], for which the “% Inhibition” value is 60.67%. Consider `Cc1cccc2[nH]c(-c3ccc(-c4cccc(CNCc5cccc(N)c5)c4)cc3)nc12` [TCMDC-132934], for which the “% Inhibition” value stood at 83.13%. In the case of `Cc1ccc(NC(C)C(=O)Nc2ccccc2)cc1S(=O)(=O)N1CCCCCC1` (stereo not drawn) [TCMDC-124868], the “% Inhibition” value is reported as -63.29%. Under `COc1ccc(CNC(=O)NC2CCN(c3ccnc(Nc4cc(OC)c(OC)c(OC)c4)n3)C2)cc1` (stereo not drawn) [TCMDC-133619] stands -40.46%; under `Cc1ccc(NC(=S)NC2CCN(CCCCCNC(=O)/C=C/c3ccc(Cl)c(Cl)c3)CC2)cc1Cl` [TCMDC-135901], 122.2%; under `CSc1nnc2n(Cc3ccccc3)c(=O)c3c(n12)-c1ccccc1CC31CCCCC1` [TCMDC-125076], -1.112%.

In the case of `Cc1cc(OCC2CCN(c3ncc(C(=O)Nc4ccccc4)cc3Cl)CC2)ccc1F` [TCMDC-134033], the “% Inhibition” value turned out to be -3.032%. Regarding `CCN(CCCN1CCCCC1)c1cc(C)nc(Nc2cc(Br)ccc2C)n1` [TCMDC-132432], the “% Inhibition” value is recorded as 22.76%. Turning to `CCc1ccc(S(=O)(=O)Nc2cccc(CCN3CCC(N4CCCCC4)CC3)c2)cc1` [TCMDC-134077], the “% Inhibition” value amounted to 77.96%.

Turning to `Cc1ccc(C(=O)Nc2ccc(-c3nc4ccccc4[nH]3)cc2)cc1S(=O)(=O)N1CCOCC1` [TCMDC-124532], the “% Inhibition” value is -13.26%. Under `CC(=O)c1ccc(NC(=O)C2c3ccccc3C(=O)N(CC(C)C)C2c2cccs2)cc1` (stereo not drawn) [TCMDC-124757] stands 58.39%; under `C=CCn1c(=N)c(C(=O)NC2CCCCC2)cc2c(=O)n3cccc(C)c3nc21` [TCMDC-125083], 96.68%. In the case of `CNC(=O)c1cnc(Nc2ccc(N3CCN(C)CC3)cc2)nc1Nc1cccc(OC)c1` [TCMDC-141383], the “% Inhibition” value is listed as 85.81%. Under `CCN(CC)CCCC(C)N=C(Nc1ccc(C#N)cc1O)Nc1ccccc1Br` (stereo not drawn) [TCMDC-140130] stands 34.96%; under `Cc1ccc(NC(=O)c2cn(-c3ccccc3)nc2-c2ccc(F)cc2)cc1[N+](=O)[O-]` [TCMDC-125590], -12.22%. As for `CCc1c[nH]c2c(N3CCCC3=O)cc(C(=O)N[C@@H](Cc3ccccc3)[C@H](O)CNC(C)(C)c3cccc(OC)c3)cc12` [TCMDC-134404], the “% Inhibition” value is recorded as 44.35%. `CCN(CC)c1nc(Nc2cc(C)ccc2C)nc(Nc2ccccc2O)n1` [TCMDC-125766]: the “% Inhibition” value is given as -38.82%. Under `Cc1cccc(/C=C/C(=O)NC2CCC(N3CCC(c4ccccc4C)CC3)CC2)c1` (stereo not drawn) [TCMDC-133528] stands -62.92%.

`CN1CCN(CCCSc2ccc3c(c2)ncn3-c2cc(OCc3ccccc3C(F)(F)F)c(C(N)=O)s2)CC1` [TCMDC-135408]: the “% Inhibition” value is listed as 12.22%. As for `Cc1ccc(/C=C/C(=O)NC2CCC(N3CCC(c4ccccc4C)CC3)CC2)cc1C` (stereo not drawn) [TCMDC-133526], the “% Inhibition” value amounted to -66.55%. As for `Cc1cnc(N2CCN(CCCN3CCCC3)CC2)nc1Oc1ccc(-n2ccnc2)cc1` [TCMDC-132207], the “% Inhibition” value is reported as 28.92%. On to `COc1ccc2c(C)cc(NCCCN(C)C)nc2c1` [TCMDC-124046], for which the “% Inhibition” value is recorded as 8.685%. Consider `COC(=O)/C=C/c1ccc(CC(C)NCC(O)c2cccc(Cl)c2)cc1` (stereo not drawn) [TCMDC-131433], for which the “% Inhibition” value is listed as -3.295%. For the molecule `O=C(O)C(F)(F)F.O=C1CCCN1CCCNCc1ccc(-c2ccc(-c3nc4cc(F)ccc4[nH]3)cc2)cc1` [TCMDC-132759], the “% Inhibition” value is reported as -31.18%. `CC(=O)Nc1ccc(CN(Cc2ccc(F)cc2)Cc2cccc(Oc3ccccc3)c2)cc1` [TCMDC-140033]: the “% Inhibition” value was -16.62%. Regarding `O=C(CCc1cccnc1)Nc1cccc(-c2ccc(-c3nc4cc(C(F)(F)F)ccc4[nH]3)s2)c1` [TCMDC-132147], the “% Inhibition” value turned out to be 0.1764%. Turning to `Clc1ccc(-c2ccc(C=NNc3nc(Nc4ccccc4)nc(Nc4ccccc4)n3)o2)cc1Cl` [TCMDC-124152], the “% Inhibition” value is listed as 3.438%.

Take `CC1CCCN(C(=O)c2cc(-c3ccccn3)nc3c(Cl)cccc23)C1` (stereo not drawn) [TCMDC-125218]: the “% Inhibition” value was determined as 20.47%. As for `O=C(Nc1cccc(-c2csc(-c3nc4ccccc4[nH]3)c2)c1)c1cccnc1` [TCMDC-132403], the “% Inhibition” value stood at 77.71%. As to `Cc1cc(N2Cc3ccccc3C2)nc(Nc2cccc(C#N)c2)n1` [TCMDC-134199], the “% Inhibition” value is -14.79%. For the molecule `Oc1ccc(CCNc2nc(NCCCOc3cc(CN4CCCCC4)ccc3F)nc(N3CCNCC3)n2)cc1` [TCMDC-134044], the “% Inhibition” value was 66.8%. Consider `CC(=O)Nc1nc(N)c2c(ccc3c2ccn3CC(C)C)n1` [TCMDC-137971], for which the “% Inhibition” value was found to be 0.8169%. Take `O=C(NCC1CCC(CNCCCc2ccccc2)CC1)Nc1ccc(Cl)c(Cl)c1` (stereo not drawn) [TCMDC-140705]: the “% Inhibition” value is -6.849%.

Regarding `O=C(Nc1ccccc1)N1CCC(CN2CCOC(c3ccccc3)(c3ccccc3)C2)CC1` [TCMDC-136344], the “% Inhibition” value is on record as 40.09%. Under `COc1ccc(C23Oc4cc(OC)cc(OC)c4C2(O)C2(CC3c3ccccc3)SCCCS2)cc1` (stereo not drawn) [TCMDC-132098] stands 11.15%.

`Cc1cc(=O)c(-c2ccc(Oc3cccc(Cl)c3)cc2)c(C)[nH]1` [TCMDC-137265]: the “% Inhibition” value was 67.32%. Consider `O=c1cc(NC[C@H]2CCC[C@@H]2NCc2cc(Br)cc(Br)c2)[nH]c2ccccc12` [TCMDC-139655], for which the “% Inhibition” value is -0.8474%.
